# Experimental data published in the supplement of paper PMC8728848.
# About 410 targets per protein were measured; listed, in parts, are those with the strongest signals and a random draw of the rest.
# Tests used:
# Assay in all cases: glycan array binding signal (z-score within array); higher = stronger binding
# Conditions in all cases: glycan notation: IUPAC condensed, linker removed
# GalNAc6S(b1-4)GlcNAc = target: GalNAc6S(b1-4)GlcNAc
# Outline: (§1)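 Glycan array data were curated from 3228 arrays in the Consortium for Functional Glycomics database and kept only where the protein sequence was available. Glycan names were converted to IUPAC-condensed notation, and columns mapping to the same glycan were averaged. The binding signal is a within-array Z-score, averaged across arrays of the same protein sequence at different concentrations or buffers and across linkers. Negative Z-scores can be read as non-binding.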
# [1] = target: GlcNAc(b1-2)Man(a1-3)[GlcNAc(b1-2)Man(a1-6)]Man(b1-4)GlcNAc(b1-4)GlcNAc
# Outline: as §1
# GlcNAc(b1-6)GalNAc = target: GlcNAc(b1-6)GalNAc
# Outline: as §1
# Kdn(a2-3)Gal(b1-3)GalNAc = target: Kdn(a2-3)Gal(b1-3)GalNAc
# Outline: as §1
# [2] = target: Man(a1-2)Man(a1-3)[Man(a1-2)Man(a1-6)]Man
# Outline: as §1
# [3] = target: Man(a1-3)[Man(a1-6)]Man(a1-6)[Man(a1-3)]Man(b1-4)GlcNAc(b1-4)GlcNAc
# Outline: as §1
# [4] = target: Neu5Ac(a2-3)Gal(b1-3)GlcNAc(b1-3)Gal(b1-3)GlcNAc
# Outline: as §1
# [5] = target: Neu5Ac(a2-3)Gal(b1-3)GlcNAc(b1-4)Gal(b1-4)Glc
# Outline: as §1
# [6] = target: Neu5Ac(a2-3)Gal(b1-4)GlcNAc(b1-2)Man(a1-3)[GlcNAc(b1-4)][Neu5Ac(a2-3)Gal(b1-4)GlcNAc(b1-2)Man(a1-6)]Man(b1-4)GlcNAc(b1-4)GlcNAc
# Outline: as §1
# [7] = target: Neu5Ac(a2-3)Gal(b1-4)GlcNAc(b1-2)Man(a1-3)[Neu5Ac(a2-3)Gal(b1-4)GlcNAc(b1-2)Man(a1-6)]Man(b1-4)GlcNAc(b1-4)[Fuc(a1-6)]GlcNAc
# Outline: as §1
# [8] = target: Neu5Ac(a2-3)Gal(b1-4)GlcNAc(b1-2)[Neu5Ac(a2-3)Gal(b1-4)GlcNAc(b1-6)]Man(a1-6)[Neu5Ac(a2-3)Gal(b1-4)GlcNAc(b1-2)Man(a1-3)]Man(b1-4)GlcNAc(b1-4)GlcNAc
# Outline: as §1
# [9] = target: Neu5Ac(a2-3)Gal(b1-4)[Fuc(a1-3)]GlcNAc(b1-3)Gal(b1-4)GlcNAc
# Outline: as §1
# [10] = target: Neu5Ac(a2-3)Gal6S(b1-4)GlcNAc
# Outline: as §1
# Neu5Ac(a2-3)GalNAc = target: Neu5Ac(a2-3)GalNAc
# Outline: as §1
# Neu5Ac(a2-6)Gal(b1-4)Glc = target: Neu5Ac(a2-6)Gal(b1-4)Glc
# Outline: as §1
# [11] = target: Neu5Ac(a2-6)Gal(b1-4)GlcNAc(b1-2)Man(a1-6)Man(b1-4)GlcNAc(b1-4)GlcNAc
# Outline: as §1
# [12] = target: Neu5Ac(a2-6)Gal(b1-4)GlcNAc(b1-2)[Neu5Ac(a2-6)Gal(b1-4)GlcNAc(b1-4)]Man(a1-3)[GlcNAc(b1-4)][Neu5Ac(a2-6)Gal(b1-4)GlcNAc(b1-4)Man(a1-6)]Man(b1-4)GlcNAc(b1-4)GlcNAc
# Outline: as §1
# [13] = target: Neu5Ac(a2-6)Gal(b1-4)GlcNAc(b1-3)Gal(b1-4)GlcNAc
# Outline: as §1
# [14] = target: Neu5Ac(a2-6)Gal(b1-4)GlcNAc(b1-3)Gal(b1-4)GlcNAc(b1-3)GalNAc
# Outline: as §1
# Neu5Ac(a2-6)GalNAc = target: Neu5Ac(a2-6)GalNAc
# Outline: as §1
# [15] = target: Neu5Ac(a2-8)Neu5Ac(a2-8)Neu5Ac(a2-8)Neu5Ac(a2-3)[GalNAc(b1-4)]Gal(b1-4)Glc
# Outline: as §1
# [16] = target: Neu5Ac9Ac(a2-3)Gal(b1-4)GlcNAc
# Outline: as §1
# [17] = target: Neu5Gc(a2-8)Neu5Gc(a2-6)Gal(b1-4)GlcNAc
# Outline: as §1
binder,measurement,setting,value
Cohesin-marm-DC-ASGPR-CRD (protein) LDITSHHHHHHDDLDAVRIKVDTVNAKPGDTVRIPVRFSGIPSKGIANCDFVYSYDPNVLEIIEIEPGDIIVDPNPDKSFDTAVYPDRKIIVFLFAEDSGTGAYAITKDGVFATIVAKVKEGAPNGLSVIKFVEVGGFANNDLVEQKTQFFDGGVNVGDTTEPATPTTPVTTPTTTDDLDAASCPINWVEHQGSCYWFSRSGKTWPEAERYCQLENTHLVVINSREEQNFVQAHLGSAYTWMGLSDPEGVWKWVDGTDYSSGFQNWKPGQPDDWQGHGLGGGEDCAHFHPDGRWNDDVCQRSYHWVCEAGLTQASQDSH,glycan array binding signal (z-score),GalNAc6S(b1-4)GlcNAc,3
same,glycan array binding signal (z-score),[1],-0.449
same,glycan array binding signal (z-score),GlcNAc(b1-6)GalNAc,2.94
same,glycan array binding signal (z-score),Kdn(a2-3)Gal(b1-3)GalNAc,-0.362
same,glycan array binding signal (z-score),[2],-0.447
same,glycan array binding signal (z-score),[3],-0.452
same,glycan array binding signal (z-score),[4],-0.433
same,glycan array binding signal (z-score),[5],-0.449
same,glycan array binding signal (z-score),[6],-0.448
same,glycan array binding signal (z-score),[7],-0.449
same,glycan array binding signal (z-score),[8],-0.331
same,glycan array binding signal (z-score),[9],-0.388
same,glycan array binding signal (z-score),[10],-0.447
same,glycan array binding signal (z-score),Neu5Ac(a2-3)GalNAc,-0.435
same,glycan array binding signal (z-score),Neu5Ac(a2-6)Gal(b1-4)Glc,-0.421
same,glycan array binding signal (z-score),[11],-0.446
same,glycan array binding signal (z-score),[12],-0.368
same,glycan array binding signal (z-score),[13],-0.46
same,glycan array binding signal (z-score),[14],-0.378
same,glycan array binding signal (z-score),Neu5Ac(a2-6)GalNAc,3.16
same,glycan array binding signal (z-score),[15],3.12
same,glycan array binding signal (z-score),[16],-0.447
same,glycan array binding signal (z-score),[17],-0.447
